{"source": "PubChem BioAssay (NCATS)", "key": {"[1]": {"experiment": "Viability qHTS for spleen associated tyrosine kinase inhibitor (SYKi) naive MV4-11 cells (AID 1963823); note: nearly all actives have a fitted effect of over 40% in size", "outline": "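Cells: MV4-11, SYK inhibitor naive, 500 per well. Treatment: library compounds, 72 hr, 37 C, 5% CO2. Read-out: CellTiter-Glo luminescence after 10 min RT.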"}, "[2]": {"experiment": "Viability qHTS for spleen associated tyrosine kinase inhibitor (SYKi) drug resistant MV4-11 cells (AID 1963824); note: nearly all actives have a fitted effect of over 35% in size", "outline": "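SYK inhibitor-resistant MV4-11 AML cells, 500 per well, added to predispensed compounds and incubated 72 hr at 37 C, 5% CO2. Viability measured by CellTiter-Glo luminescence after 10 min at room temperature.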"}, "[3]": {"experiment": "Cellular viability qHTS for adrenocortical cancer (ACC) cell line SW-13 (AID 1963989); note: nearly all actives have a fitted effect of over 65% in size;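 for activity (max response): cells grown in serum-free medium with ITS supplement; % is set by controls: 0 for no effect and ±100 for the full control effect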", "conditions": "SW-13 ACC cells viability, CellTiter-Glo, 48 h; activity (max response): stronger effect = lower value", "outline": "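48 h treatment, SW-13 in ITS/DMEM serum-free; doses up to 46 uM; readout CellTiter-Glo luminescence; curve fit four-parameter logistic.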"}}, "note": "Several values for one entry are separate records, joined by “and”; a condition that tells them apart may be missing. Equal values may be shown once. Results filed as inconclusive are left out. Values without a mark were called inactive. Activity calls are given as the source filed them. Calls come from the whole dose curve; as a rule, active = well fitted curve in the direction sought with a large enough effect; inconclusive = small, poorly fitted or top-dose-only effect, or another doubt; inactive = no such curve, though single readings can be large; an effect the other way counts as inactive or inconclusive. Potency is the fitted concentration of half-maximal effect."}
{"smiles": "CCc1cc(C(N)=O)ccc1-n1nc(C(C)C)c2c(-n3cnc(-c4cnn(C)c4)c3)ccnc21", "values": [{"measurement": "Potency", "setting": "[1]", "result": "0.372 µM (active)"}, {"measurement": "Potency", "setting": "[2]", "result": "0.59 µM (active)"}, {"measurement": "Potency", "setting": "[3]", "result": "2.82 µM (active)"}]}
{"smiles": "O=C(NO)c1cnc(NC2(c3ccccc3)CC2)nc1", "values": [{"measurement": "Potency", "setting": "[1]", "result": "5.25 µM (active)"}, {"measurement": "Potency", "setting": "[2]", "result": "4.17 µM (active)"}, {"measurement": "Potency", "setting": "[3]", "result": "10 µM (active)"}]}
{"smiles": "CC(=O)OCC(=O)[C@@]1(O)CC[C@H]2[C@@H]3CCC4=CC(=O)CC[C@]4(C)[C@H]3C(=O)C[C@@]21C", "values": [{"measurement": "Potency", "setting": "[1]", "result": "inactive"}, {"measurement": "Potency", "setting": "[2]", "result": "inactive"}, {"measurement": "activity (max response)", "setting": "[3]", "result": "-12.6% and -6.75%"}]}
{"smiles": "CS(=O)(=O)N1CCC(NC(=O)c2[nH]ncc2NC(=O)c2c(Cl)cccc2Cl)CC1", "values": [{"measurement": "Potency", "setting": "[1]", "result": "0.934 µM (active)"}, {"measurement": "Potency", "setting": "[2]", "result": "0.291 µM (active)"}, {"measurement": "Potency", "setting": "[3]", "result": "3.98 µM (active)"}]}
{"smiles": "CC1(N)CCN(c2cccnc2NC(=O)c2nc(-c3ncccc3C(F)(F)F)cnc2N)CC1", "values": [{"measurement": "Potency", "setting": "[1]", "result": "5.9 µM (active)"}, {"measurement": "Potency", "setting": "[2]", "result": "11.8 µM (active)"}, {"measurement": "Potency", "setting": "[3]", "result": "17.8 µM (active)"}]}
{"smiles": "O=C(NCc1cccc(O)c1)Nc1nc(-c2ccncc2)cs1", "values": [{"measurement": "Potency", "setting": "[1]", "result": "10.3 µM (active)"}, {"measurement": "Potency", "setting": "[2]", "result": "16.4 µM (active)"}, {"measurement": "activity (max response)", "setting": "[3]", "result": -22.1, "unit": "%"}]}
{"smiles": "OC[C@H]1O[C@@H](S[C@@H]2O[C@H](CO)[C@H](O)[C@H](n3cc(-c4cccc(F)c4)nn3)[C@H]2O)[C@H](O)[C@@H](n2cc(-c3cccc(F)c3)nn2)[C@H]1O", "values": [{"measurement": "Potency", "setting": "[1]", "result": "inactive"}, {"measurement": "Potency", "setting": "[2]", "result": "inactive"}, {"measurement": "activity (max response)", "setting": "[3]", "result": 11.8, "unit": "%"}]}
{"smiles": "CCN(CCCOc1ccc2c(Nc3cc(CC(=O)Nc4cccc(F)c4)[nH]n3)ncnc2c1)CCOP(=O)(O)O", "values": [{"measurement": "Potency", "setting": "[1]", "result": "23.1 nM (active) and 186 nM (active)"}, {"measurement": "Potency", "setting": "[2]", "result": "58 nM (active) and 372 nM (active)"}, {"measurement": "activity (max response)", "setting": "[3]", "result": -30.5, "unit": "%"}]}
